Among the data in PubChem BioAssay (EPA / NIEHS) are outcome and AC50 values, retold here.

Records with an inconclusive call do not appear. Some structures have more than one record in an assay (separate samples or runs), and their calls can disagree. Calls of active or inactive are those of the source. The calls were made as follows, unless noted: active = hit-call score of the fitted dose curve at least 0.9, where 1 is the maximum; inactive = score below 0.9.

The target of assay [1] is human Retinoid X Receptor beta (RXRb), RXRB (gene 6257) (UniProt P28702). The experiment in a line: ATG_RXRb_TRANS: Attagene TRANS-FACTORIAL HepG2 Assay for human Retinoid X Receptor beta (RXRb) (AID 2283013; active = hit-call score of the fitted dose curve at least 0.9, where 1 is the maximum). A digest of the protocol: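 After a 24 h incubation with test chemical, transfected HepG2 cells carrying NR-Gal4 fusions and GAL4-UAS reporter transcription units yield RNA whose reporter cDNA is FAM-labelled, HpaI-cut and sized by capillary electrophoresis; increases over DMSO are scored.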
Chain of human Retinoid X Receptor beta (RXRb), RXRB (gene 6257) (P28702 whole entry, looked up, the tested form may be a part): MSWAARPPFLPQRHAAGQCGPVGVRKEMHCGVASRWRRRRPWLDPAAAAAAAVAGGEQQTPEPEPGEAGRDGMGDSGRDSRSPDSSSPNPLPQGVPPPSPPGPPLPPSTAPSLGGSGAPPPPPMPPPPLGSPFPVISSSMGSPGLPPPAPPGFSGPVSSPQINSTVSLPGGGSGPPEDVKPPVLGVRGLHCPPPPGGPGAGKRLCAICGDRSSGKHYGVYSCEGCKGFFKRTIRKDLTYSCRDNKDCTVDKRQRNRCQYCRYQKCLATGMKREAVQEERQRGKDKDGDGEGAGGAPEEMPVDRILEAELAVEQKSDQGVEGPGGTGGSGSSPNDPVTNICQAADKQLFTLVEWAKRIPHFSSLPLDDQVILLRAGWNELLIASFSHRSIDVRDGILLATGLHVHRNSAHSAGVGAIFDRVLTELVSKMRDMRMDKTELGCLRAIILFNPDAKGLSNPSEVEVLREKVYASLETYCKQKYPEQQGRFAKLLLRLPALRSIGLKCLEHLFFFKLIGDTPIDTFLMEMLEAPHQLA

Assay [2] has as its target human Thyroid Receptor alpha (THRa1), THRA (gene 7067) (UniProt P10827). As to the kind of experiment: ATG_THRa1_TRANS: Attagene TRANS-FACTORIAL HepG2 Assay for human Thyroid Receptor alpha (THRa1) (AID 2283014; active = hit-call score of the fitted dose curve at least 0.9, where 1 is the maximum). A digest of the protocol:
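Reporter transcript induction, read by capillary electrophoresis of 6-FAM-labelled RT-PCR products, reflects activity of a transfected THRa1-Gal4 fusion in HepG2 liver cells. Cells were dosed for 24 h; activity was fitted in the positive direction against DMSO.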

Read-out in assay [3]: E-selectin (Homo sapiens) (UniProt P16581)
The experiment in a line: BSK_3C_Eselectin: BioMAP Diversity Plus: 3C Assay for Eselectin Biomarker Activity (AID 2283015).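 As to outcome: cell surface E-selectin protein quantified by ELISA 24 h after dosing.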 As to conditions: primary human endothelial cells (HUVEC); actives raise or lower the signal. A digest of the protocol:
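ELISA read-out of E-selectin on endothelial monolayers after 24 h chemical treatment. Human umbilical vein primary cells served as the system, with DMSO defining baseline activity for bidirectional fitting.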

Read-out in assay [4]: Interleukin-1 alpha (IL1a), IL1A (gene 3552)
As to the kind of experiment: BSK_BE3C_IL1a: BioMAP Diversity Plus: BE3C Assay for Interleukin-1 alpha (IL1a) Biomarker Activity (AID 2283016). As to conditions: primary human bronchial epithelial cells; actives raise or lower the signal. A digest of the protocol: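 Measured in human lung primary bronchial epithelial cells: IL-1a by ELISA at 24 h after dosing, with bidirectional fitting against DMSO.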

Read-out in assay [5]: Monocyte Chemoattractant Protein-1 (MCP1), CCL2 (gene 6347)
The experiment in a line: BSK_3C_MCP1: BioMAP Diversity Plus: 3C Assay for Monocyte Chemoattractant Protein-1 (MCP1) Biomarker Activity (AID 2283017). As to conditions: primary human endothelial cells (HUVEC); actives raise or lower the signal. A digest of the protocol:
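ELISA read-out of MCP-1 from human umbilical vein endothelial cell cultures harvested 24 h post-dosing. Gain or loss of signal was fitted relative to DMSO.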

Read-out in assay [6]: Human Leukocyte Antigen - DR isotype (HLADR), HLA-DRA (gene 3122)
As to the kind of experiment: BSK_3C_HLADR: BioMAP Diversity Plus: 3C Assay for Human Leukocyte Antigen - DR isotype (HLADR) Biomarker Activity (AID 2283019). Particulars: primary human endothelial cells (HUVEC); actives raise or lower the signal. Summed up: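 ELISA readout of surface HLA-DR on human umbilical vein endothelium, taken 24 h after chemical treatment. Gain- and loss-of-signal were both fitted relative to DMSO.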

Read-out in assay [7]: Interleukin-8 (IL8), CXCL8 (gene 3576)
The experiment in a line: BSK_3C_IL8: BioMAP Diversity Plus: 3C Assay for Interleukin-8 (IL8) Biomarker Activity (AID 2283020). As to conditions: primary human endothelial cells (HUVEC); actives raise or lower the signal. Summed up: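 Using DMSO-treated wells as the baseline, bidirectional curve fitting was applied to ELISA-measured IL-8 from human umbilical vein endothelial cultures sampled 24 h after compound addition.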

Read-out in assay [8]: Monokine induced gamma interferon (MIG), CXCL9 (gene 4283)
As to the kind of experiment: BSK_3C_MIG: BioMAP Diversity Plus: 3C Assay for Monokine induced gamma interferon (MIG) Biomarker Activity (AID 2283021).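 As to AC50: MIG protein level measured by immunoassay in the treated endothelial cultures.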 As to conditions: primary human endothelial cells (HUVEC); actives raise or lower the signal. A digest of the protocol:
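ELISA-measured MIG in dosed HUVEC 3C cultures at 24 h, analysed by bidirectional fitting with DMSO defining baseline activity.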

In assay [9] the target is human Vitamin D Receptor (VDR), VDR (gene 7421) (UniProt P11473). As to the kind of experiment: ATG_VDR_TRANS: Attagene TRANS-FACTORIAL HepG2 Assay for human Vitamin D Receptor (VDR) (AID 2283022; active = hit-call score of the fitted dose curve at least 0.9, where 1 is the maximum). Summed up: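 Steps: transfect HepG2 with GAL4-UAS-driven reporter constructs; dose compounds 24 h; isolate RNA, reverse-transcribe, PCR-amplify with 6-FAM-labelled primer extension and HpaI digestion; quantify fragments by capillary electrophoresis relative to DMSO.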
Chain of human Vitamin D Receptor (VDR), VDR (gene 7421) (P11473 whole entry, looked up, the tested form may be a part): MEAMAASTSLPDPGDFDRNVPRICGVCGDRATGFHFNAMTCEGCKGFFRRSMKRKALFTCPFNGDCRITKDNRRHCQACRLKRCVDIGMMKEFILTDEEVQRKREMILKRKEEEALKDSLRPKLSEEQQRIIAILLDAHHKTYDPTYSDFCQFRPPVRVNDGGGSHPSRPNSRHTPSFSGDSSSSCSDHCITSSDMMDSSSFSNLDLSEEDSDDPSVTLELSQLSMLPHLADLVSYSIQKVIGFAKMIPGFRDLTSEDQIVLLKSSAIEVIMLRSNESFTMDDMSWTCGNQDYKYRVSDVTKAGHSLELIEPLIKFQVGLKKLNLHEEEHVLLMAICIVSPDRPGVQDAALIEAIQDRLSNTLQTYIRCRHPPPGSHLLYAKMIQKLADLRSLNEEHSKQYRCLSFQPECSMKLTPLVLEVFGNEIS

Read-out in assay [10]: Monocyte Chemoattractant Protein-1 (MCP1), CCL2 (gene 6347)
The experiment in a line: BSK_4H_MCP1: BioMAP Diversity Plus: 4H Assay for Monocyte Chemoattractant Protein-1 (MCP1) Biomarker Activity (AID 2283018). Particulars: primary human endothelial cells (HUVEC); actives raise or lower the signal. A digest of the protocol:
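Primary human umbilical vein endothelium is exposed to chemical for 24 h before MCP-1 is assayed by ELISA. Concentration-response fitted bidirectionally relative to DMSO.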

Chain of E-selectin (Homo sapiens) (P16581 whole entry, looked up): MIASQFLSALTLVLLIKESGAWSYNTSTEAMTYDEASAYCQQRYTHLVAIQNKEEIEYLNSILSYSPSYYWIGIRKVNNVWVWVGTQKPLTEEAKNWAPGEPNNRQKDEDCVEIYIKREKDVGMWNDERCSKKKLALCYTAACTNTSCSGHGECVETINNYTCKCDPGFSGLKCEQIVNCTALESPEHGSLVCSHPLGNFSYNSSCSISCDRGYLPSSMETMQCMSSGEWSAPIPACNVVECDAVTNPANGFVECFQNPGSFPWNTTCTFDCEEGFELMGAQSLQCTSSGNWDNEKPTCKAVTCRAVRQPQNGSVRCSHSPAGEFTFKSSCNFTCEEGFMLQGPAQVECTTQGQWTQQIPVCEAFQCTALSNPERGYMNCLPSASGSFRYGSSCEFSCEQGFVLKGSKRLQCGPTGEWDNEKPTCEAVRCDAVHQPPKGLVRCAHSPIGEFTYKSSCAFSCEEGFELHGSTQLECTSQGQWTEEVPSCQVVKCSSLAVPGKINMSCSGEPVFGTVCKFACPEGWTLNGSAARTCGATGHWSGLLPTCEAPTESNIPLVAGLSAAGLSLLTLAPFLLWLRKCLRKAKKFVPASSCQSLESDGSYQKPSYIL
Chain of human Thyroid Receptor alpha (THRa1), THRA (gene 7067) (P10827 whole entry, looked up, the tested form may be a part): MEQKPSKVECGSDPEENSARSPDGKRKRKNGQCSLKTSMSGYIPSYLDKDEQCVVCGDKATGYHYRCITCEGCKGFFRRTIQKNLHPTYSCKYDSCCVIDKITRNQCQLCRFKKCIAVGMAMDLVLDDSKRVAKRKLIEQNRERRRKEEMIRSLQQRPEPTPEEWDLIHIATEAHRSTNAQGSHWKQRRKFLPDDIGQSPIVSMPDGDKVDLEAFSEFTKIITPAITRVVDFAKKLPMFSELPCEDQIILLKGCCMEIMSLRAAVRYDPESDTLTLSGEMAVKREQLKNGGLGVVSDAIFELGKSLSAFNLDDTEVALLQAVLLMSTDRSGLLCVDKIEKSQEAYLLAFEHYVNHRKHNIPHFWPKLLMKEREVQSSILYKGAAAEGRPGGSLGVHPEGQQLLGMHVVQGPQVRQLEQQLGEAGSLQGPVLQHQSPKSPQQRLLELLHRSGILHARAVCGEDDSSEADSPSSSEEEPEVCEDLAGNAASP

On to `CCCc1ccccc1`, for which the compound was classed as inactive in assay [1], in assay [2], in assay [3], in assay [4], in assay [5] and in assay [6]. In addition, the outcome in assay [7], in [8] and in [9] was inactive.

For `CCCCCCCCCCCCCCCCOS(=O)(=O)O`, the results for the AC50 in [1] and in assay [4] were 14.6 µM (active) and 14.7 µM (active), respectively. Moreover, the call in assay [2], in assay [3], in [5], in assay [10], in assay [6] and in [7] was inactive. Moreover, the result in assay [8] and in assay [9] was inactive.

In the case of `O=C(O)CO`, the AC50 (in general, the concentration at which the activity in the assay is half-maximal) in [1] was 0.679 µM (active). The result in assay [1], in assay [2] and in assay [9] was inactive.

Take `O=S(=O)(O)c1ccc(N=Nc2c(O)ccc3cc(S(=O)(=O)O)ccc23)cc1`: the compound was called inactive in assay [1], in assay [2], in assay [3], in assay [4], in assay [5] and in [6]. Further, the result in [7] and in [9] was inactive.

In the case of `OCC(CO)(CO)CO`, the result in assay [1], in assay [2], in [3], in assay [4], in assay [5] and in assay [10] was inactive. The outcome in assay [7], in assay [8] and in assay [9] was inactive.

Take `C[C@@H](Oc1ccc(CNC(=O)c2cccnc2Oc2ccc3c(c2)OCO3)c(F)c1)C(=O)O`: the compound was called inactive in [1], in [2], in assay [3], in assay [4], in assay [5] and in [10]. Moreover, the outcome in [6] and in assay [7] was inactive.

For `CC(C)c1nnc2ccc(-c3ocnc3-c3cc(F)ccc3F)cn12`, the outcome in [1], in assay [3], in assay [4], in [10] and in assay [9] was inactive. Besides, the AC50 in assay [5] was 1 µM (active); in assay [7], 0.148 µM (active).

In the case of `CCCCCCCC1CCC(=O)O1` (stereo unspecified), the call in assay [1], in assay [3], in [4], in assay [5], in assay [10] and in assay [6] was inactive. The result in assay [7] was inactive.

In the case of `CCCC(CCC)C(=O)O`, the compound was classed as inactive in [1], in assay [3], in assay [4], in assay [5], in assay [10] and in [7]. The result in [8] and in assay [9] was inactive.

`Cc1ccc(S(=O)(=O)NC(=O)NN2CCCCCC2)cc1`: the call in assay [1], in assay [3], in [4], in [5], in assay [7] and in assay [9] was inactive.

Take `O=C1CN(N=Cc2ccc([N+](=O)[O-])o2)C(=O)N1`: the AC50 in assay [1] is 45.6 µM (active); in assay [3], 9.86 µM (active). Besides, the result in assay [2], in assay [4], in assay [5], in assay [7], in assay [8] and in assay [9] was inactive.

As to `CCCCCCCCN(C)C`, the call in [1], in assay [3], in assay [4], in assay [5], in assay [7] and in assay [9] was inactive.

In the case of `C=CCc1cc(S(=O)(=O)c2ccc(O)c(CC=C)c2)ccc1O`, the call in assay [2], in assay [10] and in assay [9] was inactive. In addition, the AC50 in assay [3] was 20 µM (active); in [4], 21.1 µM (active); in assay [5], 14.4 µM (active); in [6], 16.3 µM (active); in assay [7] it was 12.4 µM (active); in assay [8], 34.8 µM (active).

`NC(N)=O`: the compound was called inactive in [1], in [3], in assay [4], in assay [5] and in assay [7].

As for `CCCCCCCCCC`, the compound was called inactive in [1], in assay [3], in assay [4], in assay [5], in assay [10] and in assay [7]. Further, the compound was classed as inactive in assay [9].

Take `O=C(O)c1cccc(C(=O)O)c1`: the compound was called inactive in [2], in [3], in assay [4], in assay [5], in [10] and in assay [6]. Besides, the result in assay [7] and in assay [8] was inactive.

For `Cn1cc[nH]c1=S`, the compound was called inactive in [1], in assay [3], in assay [4], in [5], in assay [10] and in assay [6]. The result in assay [7] and in [8] was inactive.

For `CCCOc1ccc(S(=O)(=O)N2CCN(CC)CC2)cc1-c1nc2c(CC)n(Cc3ccccn3)nc2c(=O)[nH]1`, the result in assay [1], in [3], in [4], in [5], in assay [10] and in [7] was inactive. Besides, the compound was called inactive in assay [9].

Consider `CNC(C)=O`, for which the compound was called inactive in [1], in assay [2], in assay [3], in assay [4], in assay [5] and in [7].

As to `CCn1nc(C)c2c1C(=O)NCC(c1ccc(O)cc1)=N2`, the compound was called inactive in [1], in assay [2], in assay [3], in [4], in assay [5] and in assay [7]. Besides, the result in [8] was inactive.

With `FC(F)(F)COC(OCC(F)(F)F)OCC(F)(F)F`, the result in assay [1], in assay [3], in [4], in assay [5], in assay [10] and in assay [6] was inactive. Besides, the result in [7], in assay [8] and in assay [9] was inactive.

Take `CCN(CC)C(=S)SSC(=S)N(CC)CC`: the outcome in assay [1] and in assay [9] was inactive. Moreover, the AC50 was 34.8 µM (active) in assay [3]; 16.3 µM (active) in [4]; 30.6 µM (active) in assay [5]; 24.6 µM (active) in assay [10]; 12.4 µM (active) in assay [6]; 31.2 µM (active) in assay [7].

For the compound `OC[C@H]1O[C@@H]2O[C@H]3[C@H](O)[C@@H](O)[C@@H](O[C@H]4[C@H](O)[C@@H](O)[C@@H](O[C@H]5[C@H](O)[C@@H](O)[C@@H](O[C@H]6[C@H](O)[C@@H](O)[C@@H](O[C@H]7[C@H](O)[C@@H](O)[C@@H](O[C@H]1[C@H](O)[C@H]2O)O[C@@H]7CO)O[C@@H]6CO)O[C@@H]5CO)O[C@@H]4CO)O[C@@H]3CO`, the result in [1], in assay [3], in assay [4], in assay [5], in [10] and in assay [7] was inactive. For the same compound, in assay [9], the result was inactive.

`Nc1ccn([C@@H]2O[C@H](CO)[C@@H](O)[C@@H]2O)c(=O)n1`: the call in assay [1], in [3], in assay [4], in assay [5], in [10] and in [7] was inactive. Besides, the outcome in assay [8] and in assay [9] was inactive.

In the case of `O=C(Cl)C(F)(F)C(F)(F)C(F)(F)C(=O)Cl`, the call in assay [1], in assay [3], in [4], in assay [5], in assay [7] and in [8] was inactive. The compound was called inactive in [9].
